Assay outcomes from PubChem BioAssay.
The list is not random: actives were taken first. Their share in the collection is about 4.8%.
hcDAF-12 act = activators of H. contortus DAF-12 nuclear receptor. HEK293 hcDAF-12 lit1-tk-luc reporter, luminescence; 0% DMSO, 100% Δ7-dafachronic acid. activation, % at 6.8 µM. hit rate 1.4% among 370,000. AID 652067;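 active = activation above the mean of all tested compounds plus 3 SD, cut at about 5.5% in these data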;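 also: 100% = response to 3 µM Δ7-dafachronic acid high control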
SMARCA2 act = SMARCA2 function activation, primary screen; MG213 cells, MMTV-luciferase reporter, dexamethasone, overnight; activation, % at 9.1 µM; hit rate 1% among 370,000; AID 652017; in the data active = activation above about 7.8%;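 also: 0% = vehicle wells and 100% = reference activator wells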
ssDAF12 agonist = activates DAF-12 receptor from parasite S. stercoralis. hit rate 1% among 370,000. activation, % at 6.8 µM. HEK293 ssDAF-12/GRIP1 lit1-tk-luc reporter, luminescence; % of 3 µM dafachronic acid response. AID 652126;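 active = activation above the mean over all tested compounds plus 3 SD, cut at about 0.9% in these data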;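 also: 0% = DMSO-only wells and 100% = 3 µM delta7-dafachronic acid wells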
DAX1 inh-1 = inhibits human nuclear receptor DAX1. HEK293 Gal4-DAX1 luciferase reporter, luminescence. inhibition, % at 6.75 µM. hit rate 0.99% among 340,000;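 active = inhibition above the mean over all tested compounds plus 3 SD, cut at about 4.2% in these data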;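 also: 0% = DAX1-transfected cells with DMSO and 100% = empty-vector control cells with DMSO; inhibition shows as a rise in luminescence from relieved DAX1 repression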
Target sequence (P51843 207-470 limits assumed): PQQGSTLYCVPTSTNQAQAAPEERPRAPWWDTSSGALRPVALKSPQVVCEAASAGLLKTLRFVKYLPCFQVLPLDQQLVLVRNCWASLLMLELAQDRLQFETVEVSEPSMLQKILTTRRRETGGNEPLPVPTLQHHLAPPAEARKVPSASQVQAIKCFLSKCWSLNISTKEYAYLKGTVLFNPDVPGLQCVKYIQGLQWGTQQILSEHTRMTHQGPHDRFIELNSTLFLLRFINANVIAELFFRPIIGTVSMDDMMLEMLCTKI
DAX1 inh-2 = blocks DAX1 repression of SF-1 activated StAR promoter; HEK293T StAR-luciferase reporter, SF-1/DAX-1 repression relief; inhibition, % at 6.8 µM; hit rate 1.1% among 370,000; AID 652010;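 active = inhibition above the mean over all tested compounds plus 3 SD, cut at about 3.6% in these data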;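 also: 0% = DAX-1 cells with DMSO and 100% = cells lacking DAX-1 with DMSO; higher inhibition means more luminescence from relief of DAX-1 repression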
hgDAF-12 ag = agonists of H. glycines DAF-12 nuclear receptor | HEK293 GAL4-hgDAF12 UAS-luciferase reporter, agonist luminescence; normalized to butyrate control | activation, % at 6.8 µM | hit rate 1.8% among 370,000 | AID 687014;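 active = activation above a cutoff set at the mean of all screened compounds plus 3 SD, cut at about 10% in these data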;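 also: 0% = DMSO wells and 100% = sodium butyrate wells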
SMARCA2 conf = confirmation of SMARCA2 (BRM) function activators | shares compounds with SMARCA2 act | MG213 cells, MMTV-luciferase with dexamethasone, luminescence, overnight; MG213 cells expressing E1A, Rb sequestered; DMSO wells 0%, reference activator 100% | activation, % at 9.1 µM | hit rate 30% among 3,500 | AID 652260;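 active = activation above its plate's cutoff, the mean activation of tested wells plus 3 SD, cut at about 7.9% in these data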
GAL4-VP16 Luc = GAL4-VP16 reporter activation counter-screen. shares compounds with SMARCA2 act. HEK293 GAL4-VP16 pG5luc reporter, luciferase luminescence; scaled: DMSO wells 0%, SAHA wells 100%. activation, % at 9.1 µM. hit rate 41% among 3,500. AID 686939;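 active = activation above the solvent-only control well mean plus 3 SD, averaged across control plates, cut at about 5.2% in these data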
An asterisk follows results filed as active; x = no result given.

SMILES | hcDAF-12 act | SMARCA2 act | ssDAF12 agonist | DAX1 inh-1 | DAX1 inh-2 | hgDAF-12 ag | SMARCA2 conf | GAL4-VP16 Luc
CCC(C)CNC(=O)c1oc(=O)c2ccccc2c1-c1ccc(C)cc1 (configuration not stated) | 1 | -2 | -2 | x | 0 | -3 | x | x
CC(=O)N[C@@H]1C[C@@H]2O[C@H](CO)CC[C@@H]2O[C@@H]1CCc1ccc(-c2ccc(F)cc2)cc1 | -3 | -2 | -1 | x | 0 | -3 | x | x
CCCCCCN[C@H]1CCC2C3CC=C4C[C@@H](O)CC[C@]4(C)C3CC[C@@]21C (some centres not stated) | 0 | 11* | -1 | -1 | 0 | -1 | 9.7* | 1
CCOc1ccc(/C=N/NC(=O)c2ccoc2C)cc1OC | 1 | 4 | 0 | 1 | 3 | 9 | x | x
O=C(Nc1cnc2sccn2c1=O)c1ccccc1Cl | 3 | 8.0* | -1 | 0 | 3.9* | 9 | 15* | 11*
COCCNc1nc2cc(-c3ccc(C)cc3)sc2c(=O)n1C | 3 | 9.0* | 1.0* | x | 3.8* | 12* | 8.8* | 14*
Cc1ccc(C(=O)C2CCN(CC(=O)N3CC(C)CC(C)C3)CC2)cc1 (configuration not stated) | -2 | -4 | -2 | x | 1 | -2 | x | x
COC(=O)[C@]1(CNC(=O)NCCc2ccc(OC)c(OC)c2)CC(=O)N(C)[C@@H]1c1ccccc1 | -1 | -1 | -1 | x | 2 | 4 | x | x
O=C(Nc1sc2c(c1C(=O)O)CCC2)c1ccco1 | 2 | 9.1* | 0 | 1 | 1 | 5 | 3 | 4
CCN(CC)c1ccc2cc(C(=O)c3cccs3)c(=O)oc2c1 | 1 | 8.3* | -1 | x | 2 | 10 | 9.5* | 1
C=CC[C@]1(c2ccccc2)C(=O)N2C[C@H]3CON(C)[C@H]3C[C@H]2c2ccccc21 | 0 | -1 | -1 | x | 1 | 1 | x | x
CC1=NN(Cc2ccccc2)C(=O)C1 | -2 | 10* | -1 | 0 | -1 | -4 | -4 | 1
COc1ccc(N2CCN(CCNS(=O)(=O)c3cccs3)CC2)cc1 | -1 | -3 | -2 | x | -1 | -2 | x | x
CCN(CC)CCCNC(=O)c1cc2c(Cl)nc3ccccc3c2s1 | 3 | 18* | -1 | 2 | 1 | 3 | 23* | 1
CC(C)NC(=O)c1ccccc1-c1ccccc1 | -1 | -1 | -1 | 1 | 0 | 2 | x | x
Cc1[nH]c(C)c(S(=O)(=O)Nc2ccc(F)cc2Cl)c1C(=O)N1CCCC1 | -1 | 9.0* | -1 | 0 | 0 | 2 | -5 | -1
CCN1CCN(Cc2ccc(NC(=O)c3cc(NC(=O)c4cncc(-c5cccs5)c4)cc(OC)c3)cc2C(F)(F)F)CC1 | -3 | 11* | -1 | 2 | 1 | 3 | 5 | 1
COc1ccccc1CNC(=O)N(CCc1c(C)[nH]c2ccccc12)Cc1cccs1 | 2 | -7 | -1 | x | -2 | 1 | x | x
CC(NC(=O)COC(=O)c1ccc(N2CCCC2=O)cc1)c1ccc(F)cc1 (configuration not stated) | 0 | 9.4* | -1 | 0 | 2 | 1 | -3 | 2
CN(C)CCN(C(=O)c1ccc2ccccc2c1)c1nc2cc3c(cc2s1)OCO3 | 2 | 11* | -1 | 3 | 2 | 6 | 1 | 1
Cc1cccc(OC[C@@H](O)CN2CCC(C(O)(c3ccccc3)c3ccccc3)CC2)c1 | 0 | -3 | 0 | x | -2 | 0 | x | x
CCOc1cc(C(=O)NCC(C)CN(C)C)cc(OCC)c1OCC (configuration not stated) | -1 | -2 | -1 | 0 | -1 | 1 | x | x
CC1CC(C)CN(C(=O)c2ccc3ccccc3c2)C1 (configuration not stated) | 0 | 2 | -1 | -1 | -1 | -1 | x | x
Cc1ccccc1-c1nnc(SCc2ccccc2)o1 | 3 | 13* | 0 | 4 | 0 | 3 | 7 | 5
COC(=O)[C@]12C[C@H](CC(=O)N3CCN(C(=O)c4ccco4)CC3)C(=O)N(Cc3ccc4c(c3)OCO4)C1=C[C@H](C(C)C)O[C@@H]2C1CC1 | -2 | -2 | -2 | x | 0 | -1 | x | x
SMILES | hcDAF-12 act | SMARCA2 act | ssDAF12 agonist | DAX1 inh-1 | DAX1 inh-2 | hgDAF-12 ag | SMARCA2 conf | GAL4-VP16 Luc
COc1ccc(CN2C[C@]3(C=C(C)Cn4c(=O)n(-c5ccccc5)c(=O)n43)N(C(=O)OCc3ccccc3)C2=NC(=O)c2ccccc2)c(OC)c1 | -1 | 8.6* | -1 | x | 1 | -1 | 0 | 0
O=C(Cn1cnc2ccccc2c1=O)NCCC(=O)Nc1ccc2c(c1)OCCO2 | -3 | -3 | -1 | 1 | -1 | -2 | x | x
CCOC(=O)[C@]12CCCC=C1N(Cc1ccc(OC)cc1)C(=O)[C@@H]2CC(=O)NCCCOC | -2 | -3 | -1 | x | -1 | -1 | x | x
Cc1sc(NC(=O)c2cc(-c3ccc(Cl)cc3)nc3ccccc23)c(C(N)=O)c1C | -2 | 0 | -1 | -1 | -1 | -2 | x | x
CCN(CC)c1ccc2cc(C(=O)NCc3ccc(F)cc3)c(=N)oc2c1 | 1 | 3 | -1 | 3 | 0 | -1 | x | x
CCCCCCCCN1C(=O)[C@@H](CC(=O)NCC2CCCCC2)C[C@@]2(C(=O)OC)C1=C[C@H](COCc1ccccc1)O[C@@H]2C | 3 | -2 | 0 | x | 0 | 2 | x | x
O=C(Nc1cc(Cl)ccc1Oc1ccccc1)c1ccc(F)cc1 | -2 | -3 | -2 | 0 | -1 | -3 | x | x
CCOC(=O)CSc1nc(N)c(C#N)cc1C#N | 1 | 3 | -1 | 1 | 1 | 5 | x | x
Cc1ccc(-c2nnc(-c3cc(C)on3)o2)cc1 | 3 | 9.0* | 0 | 4 | 2 | 12* | 7 | 9.2*
O=C(Nc1cc(Cl)ccc1Oc1ccccc1)c1ccccc1F | -2 | 8.9* | -1 | -1 | -1 | -1 | -4 | 1
COc1ccccc1OCCSc1nnnn1-c1ccc(C)cc1 | -2 | 9.0* | -1 | 0 | 1 | 4 | 0 | 3
Cc1cccc(OCCn2c(=O)sc3ccccc32)c1 | 1 | 9.0* | 0 | 1 | 1 | 8 | 11* | 10.0*
CCn1c(SCC(=O)Nc2ccc(C(=O)OC)cc2)nnc1-c1cccc(Cl)c1 | -3 | -5 | -2 | x | -2 | -3 | x | x
Nc1c(Cl)ncnc1N/N=C/c1ccnc2ccccc12 | 0 | 3 | -1 | -1 | 0 | 8 | x | x
Cc1ccc(S(=O)(=O)Nc2ccc(-c3nnc(SCc4ccccc4Cl)o3)cc2)cc1 | -1 | 4 | -1 | 0 | 0 | 0 | x | x
COc1ccccc1NC(=O)c1cccnc1 | 0 | 8.7* | -1 | -1 | 0 | 3 | -1 | -1
CC(C)OC(=O)c1ccc(N2C(=O)C3CC=CCC3C2=O)cc1 (configuration not stated) | 0 | 8.8* | -1 | 1 | 0 | 1 | 0 | 2
